About 11,000 (3.1%) of roughly 360,000 compounds were called active. Inconclusive results (about 2%) are left out. The sample as a whole holds a higher share of actives than the screen did. Values without a mark were called inactive. Rule as the data show it: active = fluorescence intensity above about 16000; inconclusive = no clear call, values can overlap the other calls; inactive = below that.

These results are taken from PubChem BioAssay AID624483 (NMMLSC, 2012).

The nature of the test: counter-screen for toxin protease inhibitors: compound fluorescence, primary screen, artefact control for toxin protease inhibitor project, biochemical, multiplex microsphere, HTS (AID 624483). The note with it: compound autofluorescence counterscreen, microsphere flow cytometry; hits give high values. Background: A counterscreen serves to expose hits that act by an unwanted route or on another target.
In the case of `NC(=O)C1CCN(CC(O)CSc2ccc(F)cc2)CC1` (stereo unspecified), the fluorescence intensity was 3520.

On to `NC(=O)CSc1c[nH]c2ccccc12`, for which the fluorescence intensity is 20300 (active).

For `CCn1c(O)c2ccc(C(=O)N=NC(=O)c3cccnc3)cc2c1O`, the fluorescence intensity was 22400 (active).

As to `CSc1nsc(SCC(=O)Nc2cc(C(=O)O)ccc2C)n1`, the fluorescence intensity was 4170.

Take `CCN(Cc1nc2ccccc2c(=O)[nH]1)Cc1cc(=O)oc2cc(C)c(C)cc12`: the fluorescence intensity is 22700 (active).

In the case of `CC(=O)Nc1ccc(NC(=O)CSc2nnc(COc3ccccc3C)n2CC2CCCO2)cc1` (stereo unspecified), the fluorescence intensity is 3370.

Turning to `CC1=C(C(N)=O)C(c2ccc(F)cc2)n2nc(CCCO)nc2N1` (stereo unspecified), the fluorescence intensity was 3660.

As to `COCCOC(=O)C1=C(C)NC(=O)CC1c1cc2c(cc1Br)OCO2` (stereo unspecified), the fluorescence intensity is 22200 (active).

Turning to `CCc1nc2ccc(C(=O)Nc3cccc(OC)c3)cn2c1N(CCC(C)C)CCN(C)C`, the fluorescence intensity was 3940.

Regarding `O=C(Nc1ccc2sc3ccccc3c(=O)c2c1)c1ccccc1Cl`, the fluorescence intensity was 2540.

For `O=S1(=O)CC(N2CCN(c3ccccn3)CC2)CN1Cc1ccc(F)cc1` (stereo unspecified), the fluorescence intensity was 5970.

With `Nc1ncnc2c1ncn2[C@@H]1O[C@H](C(=O)NS(=O)(=O)c2c(Cl)nc3sccn23)[C@@H](O)[C@H]1O`, the fluorescence intensity is 3980.

As to `CN(CC(O)COc1ccc(S(=O)(=O)N2CCOCC2)cc1Cl)C1CCCCC1` (stereo unspecified), the fluorescence intensity was 4510.

In the case of `CCOC(=O)C1CCCN(C(=O)c2cc(-c3cccs3)oc2C)CC1` (stereo unspecified), the fluorescence intensity is 2870.

In the case of `COc1ccc(Cl)cc1NC(=O)CN(C)Cc1ccc(OC)c(OC)c1`, the fluorescence intensity is 4460.

For the molecule `O=C(CN(C(=O)c1nsc(Cl)c1Cl)c1cccc(F)c1)NC1CCCC1`, the fluorescence intensity is 4350.

Consider `CCCCOc1ccc(C(=O)NCc2ccncc2)cc1`, for which the fluorescence intensity was 20300 (active).

Regarding `COc1ccccc1-c1cc(C(=O)N2CCCCC2)no1`, the fluorescence intensity is 4320.

With `CCCCCc1c(-c2cccc(Br)c2)ncn1CCc1ccccc1OC`, the fluorescence intensity was 5900.

With `O=C1COc2ccc(NC(=O)N3CCN(c4ccc(F)cc4)CC3)cc2N1`, the fluorescence intensity is 22400 (active).

On to `CCOC(=O)c1cnc(-n2nc(C)cc2C)nc1NNc1cc(C)nc(-c2ccccc2)n1`, for which the fluorescence intensity was 7400.

Turning to `COc1ccc(CCNC(=O)c2cc3sccc3n2C)cc1OC`, the fluorescence intensity is 21800 (active).

For `COC(=O)C1=C(N)Oc2c(oc(CO)cc2=O)C1c1c(F)cccc1Cl` (stereo unspecified), the fluorescence intensity is 3610.

Regarding `COc1ccccc1NC(=O)C1=C(C)Nc2ncnn2C1c1ccc(C)o1` (stereo unspecified), the fluorescence intensity was 2690.

Take `C[C@H](CO)N1C[C@H](C)[C@@H](CN(C)Cc2ccc(-c3ccccc3)cc2)Oc2ccc(NC(=O)Cn3cnnn3)cc2C1=O`: the fluorescence intensity was 3780.

Consider `COc1ccc2c(c1)C(C)=CC(C)(C)N2C(=O)CNCc1ccc2c(c1)OCO2`, for which the fluorescence intensity was 21400 (active).

For the molecule `O=C(CC[C@H]1O[C@@H](n2ccc(=O)[nH]c2=O)[C@H](O)[C@@H]1O)N[C@H](Cc1ccccc1)C(=O)NCCCN1CCCC1=O`, the fluorescence intensity was 4310.

Turning to `COc1cc(/C=N\NC(=O)c2nonc2N)c(OC)cc1Br`, the fluorescence intensity is 2500.

Consider `Cc1csc(=O)n1CCC(=O)OCC(=O)NNC(=O)c1ccc(Br)cc1`, for which the fluorescence intensity was 3030.

Consider `O=C(COC(=O)CNC(=O)c1ccco1)Nc1ccc(F)cc1`, for which the fluorescence intensity was 3560.

Turning to `CC(=O)Nc1ccc(S(=O)(=O)N2CCN(S(=O)(=O)c3cccs3)CC2)cc1`, the fluorescence intensity is 6050.

`CCC(CC)C(=O)Nc1cccc(C(=O)N2CCCC2)c1`: the fluorescence intensity was 9330.

Consider `CCOC(=O)C1=CC[C@@H](c2ccccc2)N(S(=O)(=O)c2ccc(C)cc2)[C@H]1c1cccc(OC)c1`, for which the fluorescence intensity was 6140.

As to `O=C(NCc1ccc(F)cc1)c1cc(C2CCCCN2C(=O)c2cccs2)on1` (stereo unspecified), the fluorescence intensity was 3580.

Regarding `CNc1cncc(-c2ccc(NS(C)(=O)=O)cc2)n1`, the fluorescence intensity was 3500.

Regarding `CCCCc1nc(SCC(=O)Nc2nnc(C(C)C)s2)n[nH]1`, the fluorescence intensity was 5330.

`CCCCCn1nnnc1C1c2ccccc2C(=O)N1Cc1ccco1` (stereo unspecified): the fluorescence intensity was 6010.

As for `COc1ccc(OCCCC(=O)OC(C)C(=O)Nc2ccccc2[N+](=O)[O-])cc1` (stereo unspecified), the fluorescence intensity was 3940.

For the molecule `O=C(C1CC(=O)N(C2CCCC2)C1)N1CCN(c2cccc(C(F)(F)F)c2)CC1` (stereo unspecified), the fluorescence intensity is 5860.

`NNC(=O)c1ccc(COCC(F)(F)C(F)F)cc1`: the fluorescence intensity was 4020.

For the molecule `Cc1oc2c(c1C(=O)N1CCOCC1)C(=O)c1ccccc1C2=O`, the fluorescence intensity is 5580.

On to `O=C(COc1ccccc1Cl)N1N=C(c2cccs2)CC1c1ccco1` (stereo unspecified), for which the fluorescence intensity was 3750.

In the case of `CC(C)OC(=O)C(C#N)c1nc2ccccc2nc1N1CCN(Cc2ccccc2)CC1` (stereo unspecified), the fluorescence intensity is 2960.

On to `COc1cc(CO)c(C2(CO)CCCC2)cc1OC`, for which the fluorescence intensity is 2910.

Turning to `COc1cccc(-n2c(=S)sc3c(=O)n(-c4ccccc4C)c(SCC(=O)O)nc32)c1`, the fluorescence intensity was 3210.

As to `CCc1nc2c(OCCOc3ccccc3)cccn2c1N(C)C(=O)c1ccc(OC)cc1`, the fluorescence intensity was 3960.

With `COc1cccc(-c2nc3nc(C)cc(C)n3c2NC2CCCCC2)c1`, the fluorescence intensity is 7480.

As for `CN1OC[C@@H]2CN(C(=O)c3cccc4ccccc34)[C@H](c3ccc(N4CCCCC4)cc3)C[C@@H]21`, the fluorescence intensity was 11700.

With `C=CCc1cccc2cc(C(=O)N3CCN(C(=O)OCC)CC3)c(=O)oc12`, the fluorescence intensity is 19200 (active).

Consider `CCN(c1ccccc1)S(=O)(=O)c1ccc(N)cc1`, for which the fluorescence intensity was 5250.

Take `CCOC(=O)C1(C)CCCN(C(=O)c2ccc(N(C)C)cc2)C1` (stereo unspecified): the fluorescence intensity was 9620.

As for `CC1Cc2[nH][nH]c(=O)c2C(C2CCCC2)O1` (stereo unspecified), the fluorescence intensity is 6280.

On to `CC1(C(=O)O)CCCN(C(=O)/C=C/c2ccccc2)C1` (stereo unspecified), for which the fluorescence intensity was 3760.

Consider `COc1cc(C2C3C(=O)N(c4ccccc4)C(=O)C3ON2c2ccccc2)ccc1O` (stereo unspecified), for which the fluorescence intensity is 3690.

`COc1ccc2ccccc2c1CNc1nnnn1C`: the fluorescence intensity is 4610.

For the molecule `CCc1ccc(OC2(C)CCN(CCOc3ccc(C)cc3)C2)cc1` (stereo unspecified), the fluorescence intensity was 3880.

In the case of `Cc1nc(C(=O)Nc2ccc(Cl)cc2)sc1C1(C)CC(c2ccccc2)=NO1` (stereo unspecified), the fluorescence intensity was 3390.

In the case of `COc1cccc(CNc2nc3cc(-c4csc5ccccc45)sc3c(=O)n2C)c1`, the fluorescence intensity is 4090.

For `CCCCSc1[nH]c(=O)c(C(=O)OCC)cc1C#N`, the fluorescence intensity was 23400 (active).

Consider `CC(=O)N/N=C(\C)c1ccc(Br)cc1Br`, for which the fluorescence intensity was 4300.

Take `COc1ccccc1OCC(=O)O/N=C(\N)c1ccccn1`: the fluorescence intensity was 6210.

On to `O=C(N1CCCC1)C12CC3CC(C1)CC(C(=O)N1CCCC1)(C3)C2`, for which the fluorescence intensity was 2410.

With `O=S(=O)(NCc1cccnc1)c1ccc(Br)s1`, the fluorescence intensity was 23300 (active).

On to `CC(C)CCSc1ncnc2c1oc1nc3c(cc12)COC(C)(C)C3`, for which the fluorescence intensity was 23900 (active).

In the case of `Cc1ccc(-c2nc3c(C)cc(Br)cn3c2Cc2ccccc2)cc1`, the fluorescence intensity is 4960.

For the molecule `CSc1ncnc2c1ncn2CCCNCC1CCCCC1`, the fluorescence intensity was 3580.

Consider `COc1ccc(CN(C(=O)c2cccs2)c2nccs2)cc1OC`, for which the fluorescence intensity was 3950.

On to `COc1ccc(C(=O)CN(C(=O)c2ccc(Cl)cc2)N2C(=O)c3ccccc3C2=O)cc1`, for which the fluorescence intensity is 17500 (active).

In the case of `Cc1ccc(C(=O)Nc2sc(Cc3ccc4c(c3)OCO4)c(C)c2C(N)=O)cc1`, the fluorescence intensity was 5510.

For `Cc1cc(OC(C)C(=O)NC2CC(C)(C)NC(C)(C)C2)c2c(C)cc(=O)oc2c1` (stereo unspecified), the fluorescence intensity was 6440.

For `CC1(C)OC(=O)C2=C(C[C@@H](C3CCCC3)O[C@@H]2c2ccc(Cl)cc2)O1`, the fluorescence intensity was 6120.

As to `COc1ccc(OC)c(C(=O)c2coc3ccc(OC)cc23)c1`, the fluorescence intensity is 2950.

`Cc1cc(C(=O)Nc2nnc(C3CC3)s2)c(C)s1`: the fluorescence intensity is 5450.

As for `O=S(=O)(NCc1ccccn1)c1ccc(F)cc1`, the fluorescence intensity was 11500.

For `CC1CCN(c2ccc([N+](=O)[O-])c(SCCO)c2)CC1`, the fluorescence intensity is 6270.

With `O=C1CCCN1CCCNc1ncnc2c1[nH]c1ccccc12`, the fluorescence intensity is 23000 (active).

`COc1cncc(-c2cnc3sc(NCCc4ccccn4)nn23)c1`: the fluorescence intensity was 3330.

For the molecule `Cc1ccc(C)c(NC(=S)NNC(=S)Nc2ccc(C(C)C)cc2)c1`, the fluorescence intensity is 3300.

For `Cn1c(NC(=O)c2ccco2)c(-c2ccccc2Cl)c(=O)c2ccccc21`, the fluorescence intensity was 5600.

Consider `Cc1occc1C(=O)Nc1cccc(Cn2cccn2)c1`, for which the fluorescence intensity is 16800 (active).

Turning to `COc1cnc(SCc2ccc(Cl)c(Cl)c2)nc1Cl`, the fluorescence intensity was 20800 (active).

Consider `NC(=O)C1CCN(C(=O)COc2ccc3c4c(c(=O)oc3c2)CCC4)CC1`, for which the fluorescence intensity was 5000.

Turning to `COc1ccc(CCNC(=O)COC(=O)/C=C/c2cccs2)cc1OC`, the fluorescence intensity was 3190.

Take `CCCCc1c(-c2ccc(Cl)cc2)ncn1CCc1ccccc1OC`: the fluorescence intensity was 6340.

Turning to `CC(C)(O)C1=C[N+](=O)CC=C1`, the fluorescence intensity was 6070.

`COCCCn1c(SCC(=O)Nc2ccccc2)nnc1-c1ccncc1`: the fluorescence intensity is 3490.

Regarding `CCOC(=O)CSc1nc2c(c(=O)n(Cc3ccccc3Cl)c(=O)n2C)n1C`, the fluorescence intensity is 4690.

On to `Nc1nc2cc(Cl)ccc2n1N`, for which the fluorescence intensity is 6290.

Consider `Cc1ncc([N+](=O)[O-])n1CCOC(=O)c1ccc(Br)cc1`, for which the fluorescence intensity was 4830.

`O=C(COc1ccc(S(=O)(=O)Nc2cccc(C(F)(F)F)c2)cc1)N1CCOCC1`: the fluorescence intensity was 4570.

With `Cn1c(=O)c(=O)n(C)c2cc(S(=O)(=O)NCCN3CCN(c4ccccc4F)CC3)ccc21`, the fluorescence intensity was 5840.
